# Measurements taken from the supplement of paper PMC12282887.
# ± gives the standard deviation of the averaged measurements.
# Experiments:
# Assay in all cases: promoter activity interaction Z-score (Lux/OD deviation from empty-vector control); higher = stronger promoter induction by the compound
# [1] = tested on: E. coli BW25113 acrABp lux reporter
# Method in brief: (§1)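 In 384-well plates, 40 µl LB Lennox cultures of E. coli BW25113 with low-copy luxCDABE promoter reporters grew at 37°C. Optical density at 600 nm and light output were recorded every 30 min for 12 h, with windows of 0–8 h for wild type and 1–9 h for deletion strains, and wells under 10% of the median growth value were left out. Each value is a Z-transformed residual of growth-normalised luminescence fitted against a control.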
# [2] = tested on: E. coli BW25113 micFp lux reporter
# Method in brief: as §1
# [3] = tested on: E. coli BW25113 ompFp lux reporter
# Method in brief: as §1
# [4] = tested on: E. coli BW25113 robp lux reporter
# Method in brief: as §1
# [5] = tested on: E. coli BW25113 soxSp lux reporter
# Method in brief: as §1
# [6] = tested on: E. coli BW25113 tolCp lux reporter
# Method in brief: as §1
# [7] = 3.2 µg/ml, genetic background: wild type
# [8] = 3.2 µg/ml, genetic background: ΔmarA
# [9] = 3.2 µg/ml, genetic background: Δrob
# [10] = 3.2 µg/ml, genetic background: ΔsoxS
# [11] = 6.3 µg/ml, genetic background: wild type
# [12] = 6.3 µg/ml, genetic background: ΔmarA
# [13] = 6.3 µg/ml, genetic background: Δrob
# [14] = 6.3 µg/ml, genetic background: ΔsoxS
# [15] = 12.7 µg/ml, genetic background: wild type
# [16] = 12.7 µg/ml, genetic background: ΔmarA
# [17] = 12.7 µg/ml, genetic background: Δrob
# [18] = 12.7 µg/ml, genetic background: ΔsoxS
# [19] = 25.3 µg/ml, genetic background: wild type
# [20] = 25.3 µg/ml, genetic background: ΔmarA
# [21] = 25.3 µg/ml, genetic background: Δrob
# [22] = 25.3 µg/ml, genetic background: ΔsoxS
smiles,measurement,setting,value
Cc1cc(NS(=O)(=O)c2ccc(N)cc2)no1 [Sulfamethoxazole],promoter activity interaction Z-score,[1]; [7],-0.0765 ± 0.27
same,promoter activity interaction Z-score,[1]; [8],0.689 ± 0.77
same,promoter activity interaction Z-score,[1]; [9],-0.221 ± 0.15
same,promoter activity interaction Z-score,[1]; [10],-0.171 ± 0.12
same,promoter activity interaction Z-score,[1]; [11],-0.0766 ± 0.0099
same,promoter activity interaction Z-score,[1]; [12],0.146 ± 0.35
same,promoter activity interaction Z-score,[1]; [13],-0.0332 ± 0.079
same,promoter activity interaction Z-score,[1]; [14],-0.186 ± 0.085
same,promoter activity interaction Z-score,[1]; [15],0.0229 ± 0.067
same,promoter activity interaction Z-score,[1]; [16],0.358 ± 0.25
same,promoter activity interaction Z-score,[1]; [17],0.21 ± 0.21
same,promoter activity interaction Z-score,[1]; [18],0.0418 ± 0.11
same,promoter activity interaction Z-score,[1]; [19],0.696 ± 0.24
same,promoter activity interaction Z-score,[1]; [20],2.36 ± 1.9
same,promoter activity interaction Z-score,[1]; [21],1.91 ± 0.82
same,promoter activity interaction Z-score,[1]; [22],1.07 ± 0.6
same,promoter activity interaction Z-score,[2]; [7],0.243 ± 0.46
same,promoter activity interaction Z-score,[2]; [8],-0.0615 ± 0.078
same,promoter activity interaction Z-score,[2]; [9],0.056 ± 0.14
same,promoter activity interaction Z-score,[2]; [10],-0.0348 ± 0.3
same,promoter activity interaction Z-score,[2]; [11],0.103 ± 0.45
same,promoter activity interaction Z-score,[2]; [12],-0.116 ± 0.015
same,promoter activity interaction Z-score,[2]; [13],0.146 ± 0.091
same,promoter activity interaction Z-score,[2]; [14],0.0657 ± 0.36
same,promoter activity interaction Z-score,[2]; [15],0.21 ± 0.55
same,promoter activity interaction Z-score,[2]; [16],0.0105 ± 0.057
same,promoter activity interaction Z-score,[2]; [17],0.372 ± 0.13
same,promoter activity interaction Z-score,[2]; [18],0.279 ± 0.24
same,promoter activity interaction Z-score,[2]; [19],0.861 ± 0.2
same,promoter activity interaction Z-score,[2]; [20],-0.421 ± 0.013
same,promoter activity interaction Z-score,[2]; [21],0.736 ± 0.28
same,promoter activity interaction Z-score,[2]; [22],0.648 ± 0.11
same,promoter activity interaction Z-score,[3]; [7],1.17 ± 0.96
same,promoter activity interaction Z-score,[3]; [8],0.735 ± 0.72
same,promoter activity interaction Z-score,[3]; [9],0.192 ± 0.73
same,promoter activity interaction Z-score,[3]; [10],0.202 ± 0.47
same,promoter activity interaction Z-score,[3]; [11],0.748 ± 0.53
same,promoter activity interaction Z-score,[3]; [12],0.504 ± 0.34
same,promoter activity interaction Z-score,[3]; [13],0.735 ± 0.12
same,promoter activity interaction Z-score,[3]; [14],0.441 ± 0.62
same,promoter activity interaction Z-score,[3]; [15],1.51 ± 1.2
same,promoter activity interaction Z-score,[3]; [16],1.32 ± 0.24
same,promoter activity interaction Z-score,[3]; [17],1.71 ± 0.49
same,promoter activity interaction Z-score,[3]; [18],1.17 ± 0.39
same,promoter activity interaction Z-score,[3]; [19],2.06 ± 0.7
same,promoter activity interaction Z-score,[3]; [20],2.26 ± 0.076
same,promoter activity interaction Z-score,[3]; [21],3.31 ± 1.6
same,promoter activity interaction Z-score,[3]; [22],1.97 ± 1.8
same,promoter activity interaction Z-score,[4]; [7],0.934 ± 0.15
same,promoter activity interaction Z-score,[4]; [8],0.341 ± 0.082
same,promoter activity interaction Z-score,[4]; [9],0.297 ± 1.1
same,promoter activity interaction Z-score,[4]; [10],-0.129 ± 0.16
same,promoter activity interaction Z-score,[4]; [11],0.764 ± 0.4
same,promoter activity interaction Z-score,[4]; [12],0.234 ± 0.17
same,promoter activity interaction Z-score,[4]; [13],0.557 ± 0.64
same,promoter activity interaction Z-score,[4]; [14],0.243 ± 0.13
same,promoter activity interaction Z-score,[4]; [15],1.5 ± 0.42
same,promoter activity interaction Z-score,[4]; [16],1.47 ± 0.23
same,promoter activity interaction Z-score,[4]; [17],0.701 ± 0.021
same,promoter activity interaction Z-score,[4]; [18],0.407 ± 1.1
same,promoter activity interaction Z-score,[4]; [19],3.24 ± 0.095
same,promoter activity interaction Z-score,[4]; [20],0.76 ± 0.27
same,promoter activity interaction Z-score,[4]; [21],3.24 ± 0.084
same,promoter activity interaction Z-score,[4]; [22],3.15 ± 1.5
same,promoter activity interaction Z-score,[5]; [7],-0.125 ± 0.029
same,promoter activity interaction Z-score,[5]; [8],-0.2505 ± 0.00087
same,promoter activity interaction Z-score,[5]; [9],-0.453 ± 0.05
same,promoter activity interaction Z-score,[5]; [10],-0.491 ± 0.32
same,promoter activity interaction Z-score,[5]; [11],-0.197 ± 0.018
same,promoter activity interaction Z-score,[5]; [12],-0.00904 ± 0.067
same,promoter activity interaction Z-score,[5]; [13],-0.169 ± 0.057
same,promoter activity interaction Z-score,[5]; [14],-0.482 ± 0.4
same,promoter activity interaction Z-score,[5]; [15],-0.385 ± 0.017
same,promoter activity interaction Z-score,[5]; [16],-0.102 ± 0.16
same,promoter activity interaction Z-score,[5]; [17],-0.194 ± 0.12
same,promoter activity interaction Z-score,[5]; [18],-0.0885 ± 0.49
same,promoter activity interaction Z-score,[5]; [19],-0.318 ± 0.11
same,promoter activity interaction Z-score,[5]; [20],-0.113 ± 0.15
same,promoter activity interaction Z-score,[5]; [21],-0.388 ± 0.03
same,promoter activity interaction Z-score,[5]; [22],-0.495 ± 0.81
same,promoter activity interaction Z-score,[6]; [7],1.21 ± 0.56
same,promoter activity interaction Z-score,[6]; [8],-0.16 ± 0.5
same,promoter activity interaction Z-score,[6]; [9],-0.33 ± 1
same,promoter activity interaction Z-score,[6]; [10],-0.705 ± 0.53
same,promoter activity interaction Z-score,[6]; [11],-0.676 ± 0.91
same,promoter activity interaction Z-score,[6]; [12],1.17 ± 0.5
same,promoter activity interaction Z-score,[6]; [13],0.87 ± 0.48
same,promoter activity interaction Z-score,[6]; [14],-0.0792 ± 0.033
same,promoter activity interaction Z-score,[6]; [15],-0.0116 ± 0.8
same,promoter activity interaction Z-score,[6]; [16],0.0751 ± 0.68
same,promoter activity interaction Z-score,[6]; [17],0.998 ± 0.39
same,promoter activity interaction Z-score,[6]; [18],0.466 ± 1
same,promoter activity interaction Z-score,[6]; [19],1.95 ± 0.023
same,promoter activity interaction Z-score,[6]; [20],0.663 ± 1.2
same,promoter activity interaction Z-score,[6]; [21],0.663 ± 0.22
same,promoter activity interaction Z-score,[6]; [22],1.64 ± 0.21
